Bioassay records from PubChem BioAssay.
CSC inhib = cancer stem cell inhibition; cancer stem cell-like cells viability, luminescence; inhibition, % at 7.5 µM; hit rate 1.1% among 300,000; in the data active = inhibition above about 75%; inconclusive = no clear call, values can overlap the other calls; tested in HMLE shEcad cells
PP1 counter = PP1-alpha (human) inhibition in PP5 counter-screen. purified PP1alpha, OMFP fluorescence. inhibition, % at 6.7 µM. hit rate 0.9% among 320,000. AID 2235;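 active = inhibition above the mean inhibition of all tested compounds plus 3 SD, computed separately for each screening campaign, cut at about 15% in these data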
Target sequence (P62136 whole entry, looked up): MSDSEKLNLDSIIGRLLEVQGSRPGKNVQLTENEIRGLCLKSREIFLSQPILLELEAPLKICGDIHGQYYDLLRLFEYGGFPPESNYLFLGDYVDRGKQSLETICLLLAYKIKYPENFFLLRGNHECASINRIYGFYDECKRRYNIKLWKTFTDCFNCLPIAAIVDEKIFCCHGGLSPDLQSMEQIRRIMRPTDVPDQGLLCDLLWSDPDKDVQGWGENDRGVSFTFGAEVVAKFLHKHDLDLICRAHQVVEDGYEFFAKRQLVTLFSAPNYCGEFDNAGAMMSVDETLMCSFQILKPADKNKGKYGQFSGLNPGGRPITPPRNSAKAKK
PP5 primary = blocks human protein phosphatase 5 activity | hit rate 0.18% among 320,000 | purified PP5c, OMFP substrate fluorescence | inhibition, % at 6.7 µM | P53041;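 active = inhibition above the campaign's mean inhibition across all tested compounds plus 3 SD, cut at about 9.5% in these data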;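 note: 0% = DMSO only and 100% = 100 µM cantharidin control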
Calb FLC = C. albicans growth modulation with fluconazole. C. albicans CaCi-2 (fluconazole-resistant clinical isolate) + fluconazole, Alamar Blue growth, 48 h. growth inhibition, % (no concentration beside the values). AID 1979. hit rate 0.57% among 300,000;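 active = growth inhibition above about 58% in most replicates, limit read from the data, passing the limit was not always enough; inconclusive = exactly half the replicates above a set limit; inactive = most replicates below a set limit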;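 note: all wells also contain fluconazole at 8 µg/ml as a sub-toxic cotreatment; 0% = median of DMSO wells and 100% = median of geldanamycin control wells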
Beta apoptosis = beta cell apoptosis inhibition | INS-1E cytokine-induced death, ATP luminescence, 48 h; percent of positive-control rescue, neutral wells zero | protection from apoptosis, % (no concentration beside the values) | hit rate 0.8% among 300,000 | AID 435005;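 active = Every replicate reaches about 75%, or at least half do and their mean reaches it too, limit read from the data; inconclusive = At least half of replicates reach the limit but their mean does not; inactive = Under half of replicates reach the limit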;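 note: 0% = cytokine-treated negative control wells and 100% = positive control rescue; higher means more ATP so stronger rescue from cytokine killing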
Mdm2 MdmX PPI = disrupts the human Mdm2-MdmX interaction | hit rate 3% among 330,000 | AID 485346 | inhibition, % at 8 µM | SaOS-2 split-luciferase Mdm2/MdmX complementation, luminescence;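 active = inhibition of at least 50% at 8 µM in the primary screen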
PP1 inh confirm = human PP1 phosphatase inhibition, confirmation. hit rate 52% among 1,900. inhibition, % at 6.7 µM. purified PP1alpha, OMFP substrate fluorescence. shares compounds with PP1 counter;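 active = mean PP1 inhibition above a set limit taken from the earlier primary screen, cut at about 15% in these data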
PP5 counter = counter-screen for PP1 inhibitors: human PP5 phosphatase inhibition; hit rate 4% among 1,900; inhibition, % at 6.7 µM; AID 2360; purified PP5c, OMFP fluorescence; shares compounds with PP1 counter;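 active = mean PP5 inhibition over triplicate wells above about 9.5% taken from the earlier PP1 screen, limit read from the data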
* hit, by the source's call; ? = inconclusive; . = not tested or not shown. Compounds with a hit are over-represented: about 4.9% of the library has one in this group of screens.

SMILES	CSC inhib	PP1 counter	PP5 primary	Calb FLC	Beta apoptosis	Mdm2 MdmX PPI	PP1 inh confirm	PP5 counter
O=C(Nc1ccccc1C(=O)NC1CCCCC1)c1ccccc1	36	1	4	-6	-1	11	.	.
CC(Cc1nnc(N)s1)c1ccccc1 (configuration not stated)	-2	3	-3	-5	.	12	.	.
Cc1ccc(N2CC(NC(=O)C(=O)c3c(C)[nH]c4ccccc34)CC2=O)cc1C (configuration not stated)	-9	-1	2	0	.	24	.	.
O=C(O)C1C2CCC(O2)C1C(=O)Nc1ccc(OC(F)F)cc1 (configuration not stated)	-1	68*	68*	-6	1	21	12	26*
CCCCCCN(C(=O)CCCCCN1C(=O)NC(c2ccc(-c3ccccc3)cc2)C(C(=O)OCc2ccccc2)=C1C)C(C(=O)NCCCC)c1ccc(OCC(=O)OC)c(C(=O)OC)c1 (configuration not stated)	43	38*	-1	0	3	33	21*	-4
COc1cccc(/C=C/C(=O)OCC(=O)c2ccc3c(c2)NC(=O)CO3)c1	13	33*	1	.	0	23	28*	-3
CCOc1ncccc1C(=O)OCC(=O)Nc1ccc(-c2nc3ccc(C)cc3s2)cc1	3	19*	0	-1	-1	.	29*	0
Cc1cccc(NC(=S)NCc2ccc3c(c2)cc(C)n3C)c1C	27	18*	3	0	-6	26	3	-1
O=[N+]([O-])c1cc(/C=N/Nc2nc3ccccc3[nH]2)c(O)cc1O	64	18*	1	88*	94*	.	31*	0
CC(C)(C)OC(=O)COc1cc(O)c2c(=O)cc(-c3ccccc3)oc2c1	11	3	5	51	-6	36	.	.
COC(=O)CC1C(=O)NCCN1C(=O)CSc1nc2ccccc2s1 (configuration not stated)	-20	-2	0	6	-19	1	.	.
c1ccc2c(-c3nnc4n3CCCCC4)cc(-c3ccncc3)nc2c1	-5	-2	1	-10	.	11	.	.
Nc1c(C(=O)NC2CC2)sc2nc3c(c(-c4ccco4)c12)CC/C3=C/c1ccco1	-1	54*	1	.	-4	.	21*	5
CN(c1ccccc1)S(=O)(=O)c1ccc(C(=O)Nc2nnc(-c3ccco3)o2)cc1	67	22*	6	?	-2	36	20*	2
COc1ccccc1Oc1ccc(Oc2ccccc2OC)cc1	-5	4	-4	0	5	4	.	.
COc1ccc(-c2noc(-c3ccc4c(c3)OCO4)n2)cc1	5	2	2	20	0	-94	.	.
NC(=O)NC(CC(=O)NNC(=O)c1ccccn1)c1ccccc1Cl (configuration not stated)	-10	2	2	.	-4	9	.	.
COC(=O)c1ccccc1NC(=O)CSc1nc(N)cc(=O)[nH]1	-1	26*	1	-8	2	22	-7	-7
Cc1ccccc1CCN(C(=O)Cn1nnc2ccccc21)C(C(=O)NCC1CCCO1)c1nc2ccccc2n1C (configuration not stated)	-20	18*	1	-12	.	44	36*	-3
Cc1cc(NC(=O)COC(=O)c2ccccc2NCCO)no1	-13	.	.	.	-9	-7	.	.
Cn1c(=O)[nH]c2ncccc21	-5	28*	-1	0	-15	-4	-3	-6
CCOc1ccc(NC(=S)NNc2ccnc3cc(Cl)ccc23)cc1	.	13	0	-9	2	18	.	.
Cc1cccc(N2CCN(C(=O)c3cc4c(=O)n(C)c5ccccc5c4n3C)CC2)c1C	3	-4	0	2	2	35	.	.
Oc1c(C(Nc2ccccn2)c2cccnc2)cc(Cl)c2cccnc12 (configuration not stated)	-3	22*	3	-4	85*	31	19*	-3
